Data as given in PubChem BioAssay (NCI).
The panel holds about 79,000 compounds, 15% with a hit somewhere; the sample as a whole holds those more often. Values without a mark were called inactive. The source made the active and inactive calls. No stated cut-off is given here; in the data, active means growth inhibition above about 70%; inactive means the rest. *1 amine or outer side, *2 acyl side, *3 side chain or, on linkers, in order; H or OH if unused. Where a SMILES comes first, the peptide text is derived from it. Bridges are numbered along the chain shown (N, C = ends). [ ]: non-standard residue; d: D form. The star is where a group is joined. ξ: configuration not given here. Fmoc = O=C(OCC1c2ccccc2-c2ccccc21)*; X9 = O=C(C(CCCCNO[*:3])N[*:1])[*:2]; ξW = NC(Cc1c[nH]c2ccccc12)C(=O)O; ξP = O=C(O)C1CCCN1

How the values were obtained:
[1] = NCI Yeast Anticancer Drug Screen. Data for the rad50 strain (AID 155);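 further: 0% = growth of vehicle-only cultures of the same strain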; details: S. cerevisiae rad50 strain growth inhibition; at 50.0 µM; stronger effect = higher value
How it was run: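 Genetically altered yeast (DNA repair pathway); compound treatment; growth inhibition vs vehicle ctrl.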

[2] = NCI Yeast Anticancer Drug Screen. Data for the mec2-1 strain (AID 157); details: S. cerevisiae mec2-1 strain, at 50.0 µM, stronger effect = higher value
How it was run: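 Strain: mec2-1 (DNA repair/cell cycle alteration). Compound exposure, then growth measured; inhibition expressed relative to vehicle.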

[3] = NCI Yeast Anticancer Drug Screen. Data for the sgs1 mgt1 strain (AID 161);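 further: 0% = growth of cultures given vehicle only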; details: S. cerevisiae sgs1 mgt1 strain, at 50.0 µM, stronger effect = higher value
How it was run: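 Inhibition of yeast growth, normalised to vehicle-treated controls, is reported for a strain bearing genetic alterations in DNA damage repair.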

[4] = NCI Yeast Anticancer Drug Screen. Data for the cln2 rad14 strain (AID 165);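 further: 0% = growth equal to vehicle treated cultures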; details: S. cerevisiae cln2 rad14 strain, at 50.0 µM, stronger effect = higher value
How it was run: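 Compounds are applied to the cln2 rad14 yeast strain, and growth is then compared with that of vehicle-treated cultures to give inhibition.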

[5] = NCI Yeast Anticancer Drug Screen. Data for the bub3 strain (AID 167); details: S. cerevisiae bub3 mutant strain, at 50.0 µM, stronger effect = higher value
How it was run: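 Yeast carrying a defined mutation is treated with each compound, and growth is compared with that of vehicle-exposed cells to give inhibition.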

[6] = NCI Yeast Anticancer Drug Screen. Data for the mlh1 rad18 strain (AID 175); details: S. cerevisiae mlh1 rad18 strain growth inhibition; at 50.0 µM; stronger effect = higher value
How it was run: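 Read-out is yeast growth inhibition, calculated against vehicle-only controls. The compound was applied to a strain engineered with DNA damage repair alterations.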

SMILES | growth inhibition [1] | growth inhibition [2] | growth inhibition [3] | growth inhibition [4] | growth inhibition [5] | growth inhibition [6]
COC(=O)c1c([N+](=O)[O-])ncn1C1CC(OC(C)=O)C(COC(C)=O)O1 (stereo unspecified) | 15.2% | -4.9% | -1.9% | -30.8% | -17.7% | 5.25%
Cc1ccc(-c2oc3ccccc3c(=O)c2O)cc1 | 22.9% | -9.9% | 2.1% | -5.3% | 5.45% | 7.65%
Cc1ccc(F)c([N+](=O)[O-])c1 | -3.55% | 7.1% | -10.5% | 0% | -9.65% | -6.5%
COc1ccc2ccccc2c1C1NC(=O)c2ccccc2N1 (stereo unspecified) | 13.1% | -17.8% | 5.75% | 8.9% | 12.5% | 0.1%
CC(C)Nc1nc(N)nc2nc(-c3ccc(Cl)cc3)c(-c3ccc(Cl)cc3)nc12 | -8.7% | -2.5% | -6.85% | -17.4% | 8% | 8%
COC(=O)CCC1=C(C)C2=NC1=CC1=NC(=CC3=NC(=Cc4[nH]c(/c(=C\O)c4C)=C2)C(C=O)=C3C)C(C)=C1CCC(=O)OC | 28.1% | 16.5% | 32.2% | 26.9% | 9.15% | 11.6%
c1ccc(C2=C([P+](c3ccccc3)(c3ccccc3)c3ccccc3)CCO2)cc1 | 99% (active) | 99.1% (active) | 98.7% (active) | 98.2% (active) | 98.3% (active) | 98.8% (active)
O=C1c2ccccc2C(=O)c2cc(C[n+]3ccccc3C3OCCO3)ccc21 | 19% | 7.2% | 42.2% | 15.8% | -0.8% | 2.55%
COc1ccc(/C=N\NC(=O)N/N=C/c2ccc(OC)c(Br)c2)cc1Br | 44.3% | 39.7% | 44.6% | 49.5% | 39.2% | 71.7% (active)
Nc1nc(-c2ccccc2)nc2nc[nH]c12 | 8.75% | -3.9% | -20.3% | -2.2% | 0.85% | 5.85%
CC12CCC(C/C1=N\NC(N)=O)C2(C)C (stereo unspecified) | 4.2% | -16.6% | -18.2% | 2.55% | -19.9% | -1.45%
COC(=O)/C(=C\C(=O)c1ccc(Br)cc1)NN=C(c1ccccc1)c1ccccc1 | -20.3% | -1.55% | -3.3% | 4.25% | -20.1% | -20.4%
COC(=O)c1ccccc1N=CCC(C)CCCC(C)(C)O (stereo unspecified) | -10.4% | 4.4% | 26.4% | -8.4% | 0.1% | -5.05%
O/N=C(\C(=N/O)Nc1ccc(-c2ccc(NC(=N/O)/C(=N\O)c3ccccc3)cc2)cc1)c1ccccc1 | 7.35% | -43.4% | -8.5% | 1.45% | -14.4% | 1.1%
C=CCOC(=O)Nc1cc(Cl)ccc1C | 3.9% | 1.2% | -8.5% | -9.25% | -1.55% | -9.8%
NC(=O)CNC(=O)C1CCCN1C(=O)C1CCCCNOC(=O)CC[C@@H](NC(=O)OCC2c3ccccc3-c3ccccc32)C(=O)NC(Cc2c[nH]c3ccccc23)C(=O)N1 (stereo partly specified) (Fmoc-[dE][ξW][X9][ξP]G-NH2; ester 1-3) | -10.2% | -15.8% | -6.55% | 24.1% | -16.2% | -19.6%
Cc1nn(C(=O)c2ccc(Cl)cc2)c2c1C(c1ccc(O)cc1)SC(N)=N2 (stereo unspecified) | -33% | -49.1% | -43.7% | -26.8% | -23.9% | -31.2%
COc1ccccc1-n1c(NN)nc2ccc(Br)cc2c1=O | 55.6% | 13.4% | 27.4% | 13.2% | 27.2% | -12.4%
CCCCCC(CC)OC(=O)Nc1cccc2ccccc12 (stereo unspecified) | 6.05% | 7.2% | 10.7% | -9.15% | -3.35% | 0.1%
Oc1ccc([C@H]2Oc3c(c(O)cc4c3C3c5c(O)cc(O)cc5OC(c5ccc(O)cc5)(O4)[C@H]3O)CC2O)cc1 (stereo partly specified) | 1.85% | -4.6% | -20.9% | -4.65% | -7% | -5.75%
CCCCCCCCCCCCCCCCCCCCCCBr | 4.95% | 4.8% | 16.8% | 21.4% | -2.75% | 14.3%

SMILES | growth inhibition [1] | growth inhibition [2] | growth inhibition [3] | growth inhibition [4] | growth inhibition [5] | growth inhibition [6]
COC(=O)c1nc(N)nc(C(=O)OC)c1C(=O)c1cccnc1 | -15.2% | -17.8% | -0.35% | -15.3% | -4.7% | 10.1%
CCC(c1ccc(OC)cc1)C1NC(=S)NC1=O (stereo unspecified) | 4.05% | -30.1% | 3.2% | 6.45% | 9.55% | 11.6%
Cc1cc2nc3n(c2cc1C)C(=O)c1cc2ccccc2cc1-3 | -8.55% | 0.6% | 3.1% | 7.7% | -10.4% | 2.7%
C[C@]12CCC(=O)O[C@@H]1CC[C@@H]1[C@@H]2CC[C@]2(C)[C@@H](O)CC[C@@H]12 | 20.9% | 14% | 42.3% | 32.5% | 27.2% | 23.1%
CCOc1ccc(NC(=O)CCCCCCCCC(=O)Nc2ccc(OCC)cc2)cc1 | 6.8% | 3.2% | -11.8% | -1.9% | -4.8% | 19.8%
C=C(C)C1CC=C(C)/C(=N\O)C1 (stereo unspecified) | -5.15% | -9.9% | -17.4% | 3.05% | 15% | -5.6%
OC1(c2ccc(F)cc2)CCNCC1 | 21.5% | -7.55% | 33.9% | 20.4% | 19% | 7.2%
COc1ccc(C(=O)O)c2c(=O)c3ccccc3[nH]c12 | -28.8% | -3.2% | -8.55% | 17.2% | 3.2% | 26.8%
Clc1ccc(Cl)c2c(Br)cncc12 | 37.4% | 10.8% | 12.9% | 7.05% | 17.5% | 22.1%
NC(CS)C(=O)NCCNCCNc1ccc(NCCNCCNC(=O)C(N)CS)c2c1C(=O)c1c(O)ccc(O)c1C2=O (stereo unspecified) | -30.4% | -12.4% | 2.1% | -0.85% | -10.5% | -12.7%
CCCCCCCCCCCCOP(=O)(O)OCC(N)C(=O)O (stereo unspecified) | 10.7% | 9.2% | -11.4% | -39.8% | -18% | -19.3%
CCCCC(C)(O)CCC (stereo unspecified) | 5.8% | -11.9% | 0.5% | 5.05% | 7.3% | -6.05%
N#Cc1cccc(NC(=O)c2ccc(C(=O)O)c(C(=O)c3ccc(C(=O)O)c(C(=O)Nc4cccc(C#N)c4)c3)c2)c1 | -18.6% | -9.7% | -19% | 8.35% | 2% | -20.8%
Nc1ccn([C@@H]2C=C(CO)[C@@H](O)[C@H]2O)c(=O)n1 | -16.1% | -20.6% | -22.5% | -13.3% | -10.4% | -21.9%
O=C(O)/C=C\C(=O)Nc1ccccc1 | 10.2% | 15.8% | -16.1% | -53.5% | -3.25% | 11.5%
COc1ccc(C(C)=O)cc1 | 34.5% | 18.8% | 30.6% | 37.1% | 29.9% | 18.9%
O=c1c2cc3ccccc3cc2c(=O)n2n1CC(O)C(Br)C2 (stereo unspecified) | 64.7% | 20.9% | 36.5% | -28.6% | -3.2% | 17.7%
N#C/C(=C\NC(=S)Nc1ccccc1Cl)C(=O)c1ccc2ccccc2c1 | -24.4% | -18% | 0.7% | 13.3% | -35.6% | -28.8%
N#COc1ccc(-c2ccccc2)cc1 | -38.5% | -8.35% | -12.2% | -15.2% | -9.25% | 0.8%
COc1cc(C(=O)O)c(C(=O)O)cc1OC | 2.6% | 21.4% | 20.5% | -29.1% | 2.45% | 0.5%
